The whole screen tested about 50,000 compounds, of which about 800 (1.6%) showed an effect of 50% or more. This is one part of a sample in which strong results are shown more often than they occur.

In this assay the target is Bcl-2-like protein 10 (Homo sapiens) (UniProt Q9HD36). Description: TR3 peptide-Bcl-B binding displacers, biochemical primary FP assay, phenotype converters (AID 1240).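 Further: 0% = Bcl-B with tracer peptide and DMSO and 100% = tracer peptide lacking Bcl-B.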 Conditions: GST-Bcl-B / FITC-TR3 peptide fluorescence polarization; stronger effect = higher value; compound at 3.75 mg/L. For orientation: In fluorescence polarisation assays a small probe gives low polarisation when free and higher when bound to something large.
Chain of Bcl-2-like protein 10 (Homo sapiens) (Q9HD36 whole entry, looked up): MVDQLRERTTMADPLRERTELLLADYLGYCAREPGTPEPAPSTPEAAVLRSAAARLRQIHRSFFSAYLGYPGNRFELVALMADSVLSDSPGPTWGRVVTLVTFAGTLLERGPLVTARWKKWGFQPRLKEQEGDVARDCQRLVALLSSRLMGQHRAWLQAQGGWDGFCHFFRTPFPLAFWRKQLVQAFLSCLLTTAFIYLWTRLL
In the case of `Cc1ccc(S(=O)(=O)NCCSCc2ccccc2Cl)cc1[N+](=O)[O-]`, the displacement is -8.5%. Consider `CC(C)(C)c1cc(/C=N/Nc2nnc3c(n2)[nH]c2ccccc23)cc(C(C)(C)C)c1O`, for which the displacement came to 4.8%. The same measure for `O=C1/C(=C/c2ccc(Br)o2)Sc2ccccc21`: 92.7%. With `COc1ccc(C)cc1NC(=O)c1cccnc1`, the displacement is 20.4%. The same measure for `COc1ccc(-c2occ(C(=O)O)c2C(=O)O)cc1`: 0.2%; for `O=c1c(-c2cccs2)[n+]([O-])c2ccccc2n1O`: 69.4%.

Consider `COc1ccc(NC(=O)Nc2ccccc2C(F)(F)F)cc1`, for which the displacement is 8.4%. In the case of `N#C/C(=C/c1ccco1)c1nc(-c2cc3ccccc3oc2=O)cs1`, the displacement stood at -1.2%. For the molecule `COc1cc(C=C2C(=O)N(C)C(=O)N(C)C2=O)ccc1OC(C)c1ccccc1` (configuration not stated), the displacement came to 120%.

Take `CN1C(=O)NC(=O)/C(=C/c2ccc(-c3ccc(Cl)c(Cl)c3)o2)C1=O`: the displacement is -7.2%. In the case of `Cc1ccc(-n2c(O)c(/C=N/n3cnnc3)c3ccccc3c2=O)cc1`, the displacement is 5.8%. As for `CCOc1ccccc1NC1=CC(=O)CC(c2ccccc2)C1` (configuration not stated), the displacement was -8.1%. As to `Cc1ccc(S(=O)(=O)Oc2cccc(/C=c3/sc4nc5ccccc5n4c3=O)c2)cc1`, the displacement was -0.5%. For the molecule `CCN1C(=O)c2cccc3c(NC(=O)c4ccc(S(=O)(=O)N(C)C)cc4)ccc1c23`, the displacement turned out to be 84.1%.

For the molecule `C#CCn1cc(/C=C(/C#N)C(=O)Nc2ccc(OCC)cc2)c2ccccc21`, the displacement was 5.9%. The same measure for `COc1ccc(NC(=O)CCN2C(=O)/C(=C\c3cccc(OC)c3)SC2=S)cc1`: -5.5%. For the molecule `O=C1NC(=O)N(c2ccc3c(c2)OCO3)C(=O)/C1=C/c1ccc(I)o1`, the displacement was 17.5%. In the case of `CCCCOc1ccc(C(=O)N2CCN(c3cccc(C)c3C)CC2)cc1`, the displacement was -8.2%.

Regarding `O=C(CSc1nnnn1-c1ccccc1)Nc1ccccc1[N+](=O)[O-]`, the displacement worked out at 1.7%.

For the molecule `O=C(CN1C(=O)/C(=C/c2ccc(Br)cc2)SC1=S)Nc1ncc(Cc2cccc([N+](=O)[O-])c2)s1`, the displacement was 17.9%.

`O=C1C(Nc2ccccc2)=CC(c2cccc(F)c2)N1c1ccccc1` (configuration not stated): the displacement amounted to 14.1%. In the case of `CC1=C(C(=O)Nc2ccccc2C)C(c2ccc(F)cc2)NC(=O)N1` (configuration not stated), the displacement was 16.2%. The same measure for `COc1ccc(-c2cc(C(F)(F)F)n3nc(C(=O)O)c(Cl)c3n2)cc1`: 3.2%; for `COc1cc(OC)cc(C(=O)O/N=C(\c2ccncc2)c2ccc([N+](=O)[O-])cc2)c1`: 10.5%; for `CN1C(=O)NC(=O)/C(=C/c2ccc(-c3cccc(Cl)c3)o2)C1=O`: 81.5%.

With `N#C/C(=C/c1ccc(-c2ccc(S(N)(=O)=O)cc2)o1)C(=O)Nc1ccccc1`, the displacement was -0.4%. In the case of `Cc1ccc(OCC(=O)O/N=C(\N)Cc2ccc([N+](=O)[O-])cc2)c(C)c1`, the displacement turned out to be 5.9%. As to `COCCOC(=O)c1c(C)oc2ccc(OCc3c(F)cccc3Cl)cc12`, the displacement was determined as 6.9%.

In the case of `COc1cccc(OCCn2cc(C=C3C(=O)NC(=S)NC3=O)c3ccccc32)c1`, the displacement is 36.6%. For `Cc1ccc(-c2nc3cc(Cl)cc(Cl)c3o2)cc1NC(=O)c1ccc2c(c1)OCCO2`, the displacement is 6.6%. Consider `Cc1ccc(OCC(=O)NC(C)c2ccccc2)cc1C` (configuration not stated), for which the displacement is 89.2%. Take `COC(=O)C1=NN(C(=O)c2ccccc2)C(O)(C(C)(C)C)C1` (configuration not stated): the displacement is -3.6%. For the molecule `O=[N+]([O-])c1c(NC2CC2)ncnc1NC1CC1`, the displacement was determined as 10.9%. With `Cc1ccsc1/C=C(/C#N)c1nc(-c2ccc(Br)cc2)cs1`, the displacement was determined as 132%.

Regarding `CC(=O)N(C)c1ccc(NC(=O)c2ccccc2[N+](=O)[O-])cc1`, the displacement came out at -4%.

With `O=C(Cc1ccc(Br)cc1)Nc1cc([N+](=O)[O-])ccc1Cl`, the displacement was 4.4%. The same measure for `Cc1ccc(C2=NC(=O)/C(=C/c3ccc4c(c3)OCO4)S2)cc1`: 0.5%; for `O=C(CSc1nc2ccccc2s1)c1ccc2ccccc2c1`: 11.9%.

With `COc1ccc(/C=C/C=C2\NC(=S)NC2=O)cc1`, the displacement worked out at 128%. On to `O=C(c1cccnc1)N(Cc1ccccc1)Cc1ccccc1`, for which the displacement came to 6%. In the case of `O=C(COc1ccccc1F)Nc1nc(-c2cccs2)c(NC(=O)c2ccccc2)s1`, the displacement was 14.6%. For `O=C(NCc1ccccn1)C(=O)N/N=C/c1ccccc1C(F)(F)F`, the displacement was found to be -19.3%. The same measure for `O=C(NC(=S)Nc1ccc2oc3ccccc3c2c1)c1ccccc1`: 91.8%. As for `COc1cc(/C=C2/C(=O)NC(=S)N(c3ccccc3)C2=O)ccc1OCc1ccc([N+](=O)[O-])cc1`, the displacement amounted to 4%. As for `CCOc1ccc(N2C(=O)NC(=O)/C(=C\c3ccc(-c4ccccc4C(=O)O)o3)C2=O)cc1`, the figure is 14.1%; as for `CCOC(=O)c1c(NC(=O)c2ccc(Cl)cc2)sc(C(=O)Nc2ccccc2OCC)c1C`, 3.5%; as for `COc1ccc(C2=C/C(=C/c3ccc(Cl)cc3)C(=O)O2)cc1`, -4.1%.

On to `COc1cc(OC)c(OC)cc1CN1CCN(Cc2cc(OC)c(OC)cc2Br)CC1`, for which the displacement was 1.2%. On to `CC(=O)NCCN=Cc1cc2n(c1O)-c1ccccc1C2=O`, for which the displacement came to 167%.

On to `COc1ccc(N2C(=O)C3C4C=CC(C5CC45)C3C2=O)c([N+](=O)[O-])c1` (configuration not stated), for which the displacement worked out at 12.7%.

Regarding `CC(C(=O)NN)C1=NC(C)(C)Cc2ccccc21` (configuration not stated), the displacement is -17.7%.

As for `CCN(CC)c1ccc(/C=C(\C#N)c2nn(CCO)c(N)c2C#N)cc1`, the displacement is 68.2%. Consider `Cc1cc(/C=C2/SC(=S)NC2=O)c(-c2ccccc2)n1-c1ccccc1`, for which the displacement was 0.7%. The same measure for `O=c1[nH]c(O)c(C=Nc2ccc(F)c(F)c2)c(=O)[nH]1`: 166%. The same measure for `CCOC(=O)c1c(NC(=O)Cc2ccc(Cl)cc2)sc(C(=O)Nc2ccc(OC)cc2OC)c1C`: 18.5%; for `O=C(Cn1cc(/C=C2/C(=O)NC(=O)N(c3cccc(F)c3)C2=O)c2ccccc21)Nc1ccccc1`: 116%; for `CC(C)C1=NN2C(=N)/C(=C/c3cc(Cl)ccc3OCc3ccccc3)C(=O)N=C2S1`: -7.4%. Turning to `COc1ccc(CN2CCN(C3CCC(c4ccccc4)CC3)CC2)c(OC)c1OC` (configuration not stated), the displacement was -12%. As for `O=C1/C(=C/c2ccc(-c3ccc([N+](=O)[O-])cc3)o2)SC(=S)N1Cc1ccccc1`, the displacement amounted to 9.4%.

With `COC(=O)C1=C(C)NC2=C(C(=O)CC(C)(C)C2)C1c1ccc(OC)cc1OC` (configuration not stated), the displacement worked out at 11.9%. `CC(=O)Nc1ccc(NC(=O)CSc2ccccn2)cc1`: the displacement stood at -2.6%. For the molecule `O=c1oc(/C=C\c2ccccc2)nc2ccc(Br)cc12`, the displacement was found to be 10.7%. The same measure for `O=C1NC(=S)NC(=O)C1=Cc1ccc(Oc2ccc([N+](=O)[O-])cn2)cc1`: 10.5%; for `COc1ccc(Cc2nnc(NC(=O)Nc3ccccc3)s2)cc1`: 11.9%. Turning to `CC(C)C1=NN2C(=N)/C(=C/c3ccc(-c4cccc([N+](=O)[O-])c4)o3)C(=O)N=C2S1`, the displacement came out at 173%. The same measure for `COc1ccc(-c2cc(=O)oc3cc(OC(C)=O)ccc23)cc1`: -5.1%. The same measure for `O=C1/C(=C\c2ccc3c(c2)OCO3)N=C(c2ccccc2)N1c1ccc(F)cc1`: 179%.

The values above are taken from PubChem BioAssay AID1240 (Sanford-Burnham Center for Chemical Genomics, 2008).
